Screening data from PubChem BioAssay.
TbPYK inhibitor = qHTS of Trypanosoma Brucei Inhibitors. pyruvate kinase (Trypanosoma brucei), Q57TT1. TbPYK enzyme, Kinase-Glo Plus ATP luminescence, 45 min. Potency, µM (series often up to 76.8 µM), without a hit: at the highest dose activity, negative = inhibition, actives largely listed as inhibitors. 410,000 compounds, 0.12% hits. AID 624173, 2012; also: potency is read from the fitted curve at half-maximal effect; nearly all actives have a fitted effect of over 50% in size
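Assay buffer: 50 mM TEA pH 7.2, 100 mM KCl, 10 mM MgCl2, 0.05% BSA, 0.01% Tween-20. Pyruvate kinase from T. brucei plus substrate met compound, then ADP (130 uM final). Luminescence was read post 45 min RT.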
LmPK inh = qHTS Assay for Inhibitors of Leishmania Mexicana Pyruvate Kinase (LmPK); Potency, µM (doses to about 57.5 µM), inactives show top-dose activity change, negative = inhibition, actives largely listed as inhibitors; 290,000 compounds, 0.37% hits; Q27686; purified LmPK, Kinase-Glo ATP luminescence, 1 h; also: potency is read from the fitted curve at half-maximal effect
Target sequence (Q27686 whole entry, looked up): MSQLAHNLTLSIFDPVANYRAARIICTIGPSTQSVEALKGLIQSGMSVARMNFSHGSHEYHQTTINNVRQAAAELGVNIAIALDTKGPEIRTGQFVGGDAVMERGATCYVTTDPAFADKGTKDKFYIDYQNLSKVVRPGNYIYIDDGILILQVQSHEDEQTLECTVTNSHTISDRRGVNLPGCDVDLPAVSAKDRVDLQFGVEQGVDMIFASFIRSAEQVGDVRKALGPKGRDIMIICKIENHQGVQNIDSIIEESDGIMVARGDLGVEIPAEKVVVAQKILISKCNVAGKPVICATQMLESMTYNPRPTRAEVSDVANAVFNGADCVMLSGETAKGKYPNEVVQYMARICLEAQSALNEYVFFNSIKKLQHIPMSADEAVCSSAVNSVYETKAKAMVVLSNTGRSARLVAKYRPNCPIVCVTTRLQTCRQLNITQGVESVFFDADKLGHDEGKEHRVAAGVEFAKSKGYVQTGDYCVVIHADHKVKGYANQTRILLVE
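Screened at intermediate enzyme activity to detect both inhibitors and activators: LmPK at 0.1 nM, with a 0.5 nM enzyme column as activation reference. PEP 0.5 mM, ADP 0.1 mM; ATP detected by luminescence after 1 h.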
Vaccinia Venus = qHTS for Stage-Specific Inhibitors of Vaccinia Orthopoxvirus: Venus Reporter Primary qHTS; 330,000 compounds, 0.46% hits; Vaccinia virus Venus reporter expression, fluorescence; AID 720580, 2013; Potency, µM (titrated, usually from 36.5 µM), without a hit: at the top dose activity change, negative = inhibition, actives largely listed as inhibitors; calls by dose curve; tested in A549 cells; also: potency is read from the fitted curve at half-maximal effect; nearly all actives have a fitted effect of over 30% in size
HCMV antiviral = qHTS Assay for inhibitors of the human cytomegalovirus (HCMV). HFF cells, HCMV-luciferase reporter, 72 h; active compounds read low. activity change, negative = inhibition, % at 57.5 µM. 410,000 compounds, 4.5% hits. AID 1259415, 2018; in the data active = activity change below about -60%; inconclusive = no clear call, values can overlap the other calls; inactive = above about -39%
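Screen run at 2 compound doses on HFFs infected with reporter HCMV, MOI 1 PFU/cell. Luciferase activity from cell lysates at 72 h post infection gave inhibition relative to buffer-only and Salinomycin wells.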
VACV mCherry inh = qHTS for Stage-Specific Inhibitors of Vaccinia Orthopoxvirus: mCherry Reporter Primary qHTS; Vaccinia virus mCherry reporter infection, fluorescence; Potency, µM (titrated, usually from 36.5 µM), for the others: at the highest dose activity change, negative = inhibition, most hits filed as inhibitors; 310,000 compounds, 0.63% hits; calls by dose curve; tested in A549 cells; also: potency is read from the fitted curve at half-maximal effect; nearly all actives have a fitted effect of over 35% in size
* marks the source's active call; other numbers are inactive results; [ ] = dose if it differs, or a comment. The list is not random: actives were taken first. Their share in the collection is about 5%. Unless noted, calls follow the shape of the dose curve; as a rule, active = well fitted curve in the direction sought with a large enough effect; inconclusive = small, poorly fitted or top-dose-only effect, or another doubt; inactive = no such curve, though single readings can be large; an effect the other way counts as inactive or inconclusive. % is scaled to controls: 0 for no effect and ±100 for the full control effect.

COc1ccccc1NC(=O)N1CCN(c2cc(-c3ccccc3)nc3ncnn23)CC1 was read as TbPYK inhibitor 0%, LmPK inh 4% and HCMV antiviral -95*.
`CCOC(=O)N1CCC(n2c(=S)[nH]c3cc(OCC)c(OCC)cc3c2=O)CC1` gave TbPYK inhibitor -7%, LmPK inh 5% and HCMV antiviral -77*.
Screening Cc1cccc(N2CCN(S(=O)(=O)c3ccc(-c4ccc(=O)[nH]n4)o3)CC2)c1C returned TbPYK inhibitor -8%, LmPK inh 9% and HCMV antiviral -63*.
Screening CCOc1ccccc1OCCCC(=O)N(C)CC(=O)Nc1cc(C)ccc1C returned TbPYK inhibitor -1%, LmPK inh 4%, Vaccinia Venus -19%, HCMV antiviral -70* and VACV mCherry inh -28%.
Screening O=C(Cn1nc(-c2ccccc2)c2ccccc2c1=O)Nc1ccccn1 returned TbPYK inhibitor -1%, LmPK inh -5%, Vaccinia Venus inconclusive and HCMV antiviral -61*.
Screening O=C(CCn1nc(-c2ccc(Cl)cc2)c2ccccc2c1=O)NCCN1CCOCC1 returned TbPYK inhibitor 1%, LmPK inh 2%, Vaccinia Venus -6%, HCMV antiviral 13 and VACV mCherry inh -4%.
`N/C(=N\OC(=O)COc1ccc2ccccc2c1)c1ccccn1` gave TbPYK inhibitor 1%, LmPK inh 0%, Vaccinia Venus -10%, HCMV antiviral -5 and VACV mCherry inh -20%.
`CC1CCN(C(=O)c2cc(-c3ccc(Br)cc3)on2)CC1` gave TbPYK inhibitor 1%, Vaccinia Venus -23%, HCMV antiviral 70 and VACV mCherry inh inactive.
Screening COc1cc(OC)cc(-c2n[nH]c(=S)n2-c2ccc3c(c2)OCCO3)c1 returned TbPYK inhibitor 2.5µM*, LmPK inh -6%, Vaccinia Venus -29%, HCMV antiviral -12 and VACV mCherry inh inconclusive.
COCCn1c(=N)c(C(=O)NCC2CCCO2)cc2c(=O)n3ccccc3nc21 (stereo not given) was read as TbPYK inhibitor -16%, Vaccinia Venus -2%, HCMV antiviral -18 and VACV mCherry inh 11%.
Screening CC(C)Cc1ccc(C(C)C(N)=Nc2ccc(O)cc2)cc1 (stereo not given) returned TbPYK inhibitor 4%, Vaccinia Venus -3%, HCMV antiviral -11 and VACV mCherry inh inconclusive.
For CCOc1ccc(-n2c(C)cc(/C=N/NC(=O)C(N)=O)c2C)cc1 the results were TbPYK inhibitor -1%, LmPK inh 2%, Vaccinia Venus -9%, HCMV antiviral -16 and VACV mCherry inh -10%.
Screening CN(C)S(=O)(=O)c1ccc(N2CCN(S(=O)(=O)c3ccc(F)cc3)CC2)c(Cl)c1 returned TbPYK inhibitor 1%, LmPK inh 1%, Vaccinia Venus 10µM*, HCMV antiviral 12 and VACV mCherry inh 10µM*.
CSc1ccc(CNc2nnnn2C)cc1 was read as TbPYK inhibitor 0%, LmPK inh 2%, Vaccinia Venus 0%, HCMV antiviral -81* and VACV mCherry inh inactive.
CCCCn1c(N)c(N(CCOC)C(=O)CSc2ccc([N+](=O)[O-])cc2)c(=O)[nH]c1=O was read as TbPYK inhibitor 0% and HCMV antiviral 10.
`Cc1onc(-c2ccccc2Cl)c1C(=O)Nc1cccc2cccnc12` gave TbPYK inhibitor 3%, LmPK inh 0%, Vaccinia Venus -24%, HCMV antiviral -99* and VACV mCherry inh inconclusive.
C/C(=N\NC(=O)c1ccc(OC2CCCC2)cc1)c1ccc(C)s1 was read as TbPYK inhibitor 1%, LmPK inh -3%, Vaccinia Venus -9%, HCMV antiviral -33 and VACV mCherry inh inactive.
For COc1ccc(/C=C(/NC(=O)c2cccs2)C(=O)NC(C)(C)C)cc1OC the results were TbPYK inhibitor -3%, LmPK inh 5%, Vaccinia Venus -4%, HCMV antiviral -17 and VACV mCherry inh -15%.
